Where “and” joins values, the source holds several entries; their conditions need not be identical. Equal entries are not always repeated. The campaign covered roughly 75,000 compounds. About 5,700 (7.6%) were called active. Where a call stands in place of a potency, no number is given. Not shown: some 7% with an inconclusive outcome. This is one part of a sample in which actives are shown more often than they occur. The call rests on the fitted dose curve; in most records, active means well fitted inhibition curve with a large enough effect; inconclusive means small, poorly fitted or top-dose-only effect; inactive means no such curve, though single readings can be large or run the other way.
Target: 3-hydroxyacyl-CoA dehydrogenase type-2 (Homo sapiens) (UniProt Q99714)
Test: qHTS Assay for Inhibitors of HSD17B4, hydroxysteroid (17-beta) dehydrogenase 4; further: nearly all actives have a fitted effect of over 70% in size
Settings: recombinant HSD17B10, NADH fluorescence kinetic; series mostly up to 57.1 µM
Description: Assay Overview: NIH Molecular Libraries Screening Centers Network [MLSCN] NIH Chemical Genomics Center [NCGC] Structural Genomics Consortium [SGC] Grant number: None HADH2: Hydroxyacyl-Coenzyme A dehydrogenase, type II, was supplied by researchers at the Structural Genomics Consortium, Oxford University lab (PI Udo Oppermann). The mitochondrial enzyme 17-hydroxysteroid dehydrogenase type 10 (HSD17-10) previously classified as type II hydroxyacyl-CoA dehydrogenase (HADH2) catalyzes the NAD+ dependent oxidation of a variety of substrates including acyl-CoAs, androgens and neurosteroids as well as bile acids(Shafqat N, Marschall HU, Filling C, et al. Biochemical Journal. 2003;376(Pt 1):49-60). […] The enzyme was produced by E.coli fermentation as His-tagged recombinant for the purpose of X-ray structure determination, and had been mass-spectrometry characterized. Inhibition of HADH2 activity was screened by utilizing beta-hydroxybutyryl coenzyme A as an electron donor and NAD+ as an electron acceptor/cofactor. An increase in the fluorescence intensity due to conversion of NAD+ to NADH was used to measure the enzyme activity.
Assay Protocol: Buffer: 100 mM Tris-HCl pH 9.0, containing 0.01 % Tween-20. Reagents/Controls: Buffer in columns 3 and 4 as negative control (no enzyme). Substrate/cofactor solution: 1 mM NAD+ and 90 uM beta-hydroxybutyryl coenzyme A (Sigma-Aldrich, St. Louis, MO) final concentrations dispensed throughout the plate. Enzyme: 20 nM HADH2 final concentration in columns 1, 2, 5-48. Column 1 is neutral (100% activity). Column 2 contained titration of apomorphine (Sigma-Aldrich, A 4393, PubChem CID 2215, top concentration 500 uM, then 1:2 dilution in duplicate) Assay Steps: Three uL of enzyme were dispensed to 1536-well Greiner black solid bottom plates. Compounds and controls (23 nL) were transferred via Kalypsys PinTool. The plates were incubated for 15 min at room temperature, and then 1 uL of substrate/cofactor solution was added to start the reaction. The plates were immediately transferred to and read every 30 seconds for 4 min on ViewLux High-throughput CCD imager (Perkin-Elmer) using 360 nm excitation and 450 nm emission fluorescence protocol. The fluorescence intensity difference between the last and the first time points was used to compute reaction progress.
Potency means the concentration at half of the fitted maximal effect.

SMILES | Potency | activity change, negative = inhibition
CC(C)CC1(C(=O)NCc2ccccn2)C=CCN1C(=O)c1ccccc1 (stereo not given) | inactive | 
CC1CCCCC1NC(=O)CSc1nnc(N)s1 (stereo not given) | inactive | 
CCCC[C@@H]1C[C@H]1C(NC(=O)c1ccco1)c1ccc(C(=O)OC)cc1 (stereo not given in full) | inactive | 
Cc1nc2ccc(S(=O)(=O)NC(C(=O)N3CCCCCC3)C(C)C)cc2s1 (stereo not given) | inactive | 
COc1ccc(N)c(C)c1 | inactive | 
C=CC(=O)OCCOCCOCCOCCOC(=O)C=C | inactive | 
COCCCNC(=O)c1ccc(CNS(=O)(=O)c2ccc(NC(C)=O)cc2)cc1 | inactive | 
CCOc1ccc(C2C(C(=O)NC)=C(C)Nc3nc4ccccc4n32)cc1OC (stereo not given) | inactive | 
N#CCCN1CCN(S(=O)(=O)c2ccc(S(=O)(=O)NC3CCCCC3)cc2)CC1 | inactive | 
O=C(Nc1c(C(=O)N2CCCCC2)cnn1-c1ccccc1)c1ccco1 | inactive | 
O=C(COC(=O)c1ccccc1C(=O)c1ccccc1)c1ccco1 | inactive | 
COC(=O)[C@@]1(Cc2ccccc2)[C@H]2c3cc(C(=O)N4CCCC4)n(Cc4ccc(C)o4)c3C[C@H]2CN1C(=O)c1ccccc1 | inactive | 
CCn1c(NCCc2ccc(OC)c(OC)c2)nc2c1c(=O)n(C)c(=O)n2C | inactive | 
CC(Nc1nc(N2CCCC2)nc2ccccc12)c1ccccc1 (stereo not given) | 31.6 µM (active) | 
CCn1cc(C(=O)NC2CCCCCC2)c(=O)c2cc(S(=O)(=O)N3CCCCC3)ccc21 | inactive | 
O=C(O)C1CCN(c2ncnc3ccc(-c4ccccc4C(F)(F)F)cc23)CC1 | inactive | 
CCOc1ccc(CNC(=O)C2CCC(=O)N2C2CCCC2)cc1OC (stereo not given) | inactive | 
COc1ccc2c(c1OC)C(=O)N(c1ncn[nH]1)C2 | 31.6 µM (active) | 
COc1c(C(C)C)oc2cc3oc(=O)ccc3cc12 | inactive | 
Cc1cc(C)c2cc(CN(Cc3cccs3)Cc3nnnn3CC3CCCO3)c(=O)[nH]c2c1 (stereo not given) | inactive | 
Cc1cccc(NC(=O)CSc2nc3c(c(=O)[nH]2)CCC3)c1C | inactive | 
CCOc1ccc(N=C2SC(C(=O)O)CC(=O)N2C)cc1 (stereo not given) | inactive | 
CCC(=O)Nc1ccc2c(c1)nc(CCN1CCN(C)CC1)n2C | inactive | 
Cn1cc(-c2nc3cnc(N4CCNCC4)nc3n(CCC#N)c2=O)c2ccccc21 | inactive | 
CCOC(=O)c1c(NC(=O)c2cccs2)sc(C)c1C | inactive | 

SMILES | Potency | activity change, negative = inhibition
O=C(NC1CCCC1)c1ccc(Br)s1 | inactive | 
CC(C(=O)O)N1C(=O)c2cccc3cccc1c23 (stereo not given) | inactive | 
COc1ccc(C2N=C(N)N=C(N)N2c2ccccc2)cc1OC (stereo not given) | inactive | 
CCc1c(C)sc(NC(=O)c2ccc(Br)o2)c1C(=O)OC | 31.6 µM (active) | 
NC(=O)CSC1=Nc2ccccc2C2=NC(CCC(=O)NCc3ccc(F)cc3)C(=O)N12 (stereo not given) | 31.6 µM (active) | 
COC(=O)CCCCCN1C(=O)NC(c2ccc(-c3ccccc3)cc2)C(C(=O)OCc2ccccc2)=C1C (stereo not given) | inactive | 
C=CCSc1nc2ccccc2[nH]1 | inactive | 
CCn1c(COc2cccc(OC)c2)nnc1SCC(=O)N1CCOCC1 | inactive | 
CC(C)NC(=O)N1CCCC2(CCN(C(=O)c3cccn3C)CC2)C1 | inactive | 
COc1ccc(-n2c(SC)nc(O)cc2=O)cc1 | inactive | 
CCOC(=O)CNC(=O)CSc1nnc(-c2cccc(OC)c2)n1CC | inactive | 
Cc1cc(=O)[nH]c(SCc2cc(Cl)ccc2OC(F)F)n1 | inactive | 
CCN(CC)C(=O)CSc1nnc(-c2cccc(OC)c2)o1 | inactive | 
CCOC(=O)c1cc(NC(=O)SCC(=O)O)c(C)nc1C | inactive | 
CC(C)CO/N=C1/C[C@@H](O)[C@@H](O)[C@@H]2[C@@H]3C(=O)N(C[C@@H]4CCCO4)C(=O)[C@H]3CC[C@@H]12 |  | 9.42% [at 11.4 µM] (inactive)
COc1ccccc1OCCNCC(O)COc1cccc2[nH]c3ccccc3c12 (stereo not given) | inactive | 
CC(C)(C)n1nnnc1C(c1cccs1)N(Cc1cccnc1)CC1CCCO1 (stereo not given) | inactive | 
COc1cccc(OC)c1C(=O)Nc1nnc(C(C)C)s1 | inactive | 
O=c1c(-c2cccs2)nc2cnc(Oc3ccccc3)nc2n1-c1ccccc1 | 25.1 µM (active) | 
O=c1[nH]c(-c2cccs2)nc2ccccc12 | inactive | 
COC(=O)[C@@H]1C[C@@]2(O)[C@H](O)[C@H](O)[C@H](O)C[C@H]2N1CC1CCCCC1 | inactive | 
C#CC(C)(C)NC(=O)CSc1nc2c(c(=O)n(C)c(=O)n2C)n1CCCC | inactive | 
O=C(NC1CCCCC1)c1ccc2c(=O)n(CC3CCCO3)c(=O)[nH]c2c1 (stereo not given) | 31.6 µM (active) | 
Nc1nc2c(nc(Cl)n2C2OC(CO)C(O)C2O)c(=O)[nH]1 (stereo not given) | inactive | 
CN/C(=C\[N+](=O)[O-])NCCSCc1csc(CN(C)C)n1 | inactive | 

SMILES | Potency | activity change, negative = inhibition
CC(=O)OCC(=O)[C@@]1(O)CCC2C3CCC4=CC(=O)CC[C@]4(C)C3C(=O)C[C@]21C (stereo not given in full) | inactive | 
CN(C)/C=N/c1cc(=O)n(C)c(=O)n1CC1CC1 | inactive | 
COC1[C@H](OC(N)=O)C(O)[C@H](Oc2ccc3c(O)c(NC(=O)c4ccc(O)c(CC=C(C)C)c4)c(=O)oc3c2C)OC1(C)C (stereo not given in full) | inactive | 
COCCn1c(=O)c(CCc2ccccc2)nc2cnc(N3CCNCC3)nc21 | 31.6 µM (active) | 
COC(=O)[C@@H]1CC[C@H](C)[C@@H](c2ccc(C)cc2)N1C(=O)c1ccc(/C=N\O[C@@H](C)c2cn([C@H](CO)Cc3ccccc3)nn2)cc1 |  | -0.702% [at 11.4 µM] (inactive) and -3.31% [at 11.4 µM] (inactive)
CCCN(C/C=C\I)[C@@H]1CCc2cccc(O)c2C1 | inactive | 
COc1ccc(CCC(=O)c2c(O)cc(OC3OC(CO)C(O)C(O)C3O[C@@H]3OC(C)C(O)C(O)C3O)cc2O)cc1O (stereo not given in full) | inactive | 
Clc1ccc(C2[C@H]3CN(CC4CCCCC4)[C@H](c4ccccc4)C34CC2(c2cccnc2)C4)cn1 (stereo not given in full) | inactive | 
CSc1nnc(-c2ccncc2)n1CCCN1CCCC1=O | inactive | 
O=c1c(CCc2ccccc2)nc2cncnc2n1C1CC1 | inactive | 
COc1ncc2nc(-c3ccc(Cl)cc3)c(=O)n(-c3ccccc3)c2n1 | 25.1 µM (active) | 
COc1ccc(-n2c(=O)c(C)nc3cnc(N4CCOCC4)nc32)cc1 | inactive | 
CCOC(=O)c1c(C)[nH]c(C(=O)COc2ccc3c(c2)OCO3)c1C | inactive | 
CCCNC(=O)OC[C@@H]1O[C@H](c2ccccc2)C=C[C@@H]1Oc1ccc(OC)cc1 |  | -0.586% [at 11.4 µM] (inactive)
C[C@H]1O[C@@H](CC(=O)O)Cc2c1c(O)c1c(O)cc(-c3cc(=O)c4c(=O)c5c(c(=O)c=4c3=O)C[C@H](CC(=O)O)O[C@@H]5C)c(O)c1c2O | 3.98 µM (active) | 
CCN(CC)CCCCn1c(-c2ccccc2)nc2c(N3CCOCC3)nc(C)nc21 | 20 µM (active) | 
CN1C(=O)c2ccccc2C(C(=O)NCCCN2CCCC2)C1c1c[nH]c2ccccc12 (stereo not given) | inactive | 
COc1cccc(-c2cc(NCCc3c[nH]c4ccc(OC)cc34)ncn2)c1 | inactive | 
Cc1nc(Nc2ccc3c(c2)OCCO3)c2nnn(Cc3ccccc3Cl)c2n1 | 31.6 µM (active) | 
Cc1cc(C)c2nc3c(c([C@H](O)[C@@H]4CCCCN4)c2c1)CC/C3=C/c1ccc(Cl)cc1 |  | 9.81% [at 11.4 µM] (inactive)
CCS(=O)(=O)N1CCN(C(=O)c2cccs2)CC1 | inactive | 
Cn1c(=O)c(CCc2ccccc2)nc2cnc(Nc3ccccc3)nc21 | inactive | 
COC(=O)C(C(=O)OC)[C@@H]1CCCC(=O)C1 |  | 8.89% [at 11.4 µM] (inactive)
c1cncc(-c2nc(N3CCNCC3)c3ccccc3n2)c1 | inactive | 
Fc1ccccc1OCCSc1nc2ccccc2o1 | inactive | 

SMILES | Potency | activity change, negative = inhibition
COc1cc(-c2nc(-c3ccncc3)no2)cc(OC)c1OC | inactive | 
O=C1CCCN1CCCNc1ncnc2c1[nH]c1ccccc12 | 31.6 µM (active) | 
COc1c(C)c2c(c(O)c1C/C=C(\C)CCC(=O)O)C(=O)OC2 | 12.6 µM (active) and 25.1 µM (active) | 
C=CCSc1nnc(Cn2c(=O)sc3ccccc32)n1C | inactive | 
COc1ccc2c(CC(=O)Nc3nnc(C4CC4)s3)coc2c1 | 25.1 µM (active) | 
Cc1cccc(CNc2cc(-c3ccccc3Cl)ncn2)c1 | inactive | 
C[N+](C)(CCCCCC[N+](C)(C)CCCN1C(=O)c2cccc3cccc(c23)C1=O)CCCN1C(=O)c2cccc3cccc(c23)C1=O | 25.1 µM (active) | 
Cc1ccc(Cc2cncc(O)c2)cc1S(=O)(=O)O | inactive | 
COC(=O)c1ccc2c(c1)S(=O)(=O)NC(=NCCCN1CCOCC1)S2 | inactive | 
COc1ccccc1-c1nnc(SCC(=O)Nc2cc(C)on2)o1 | inactive | 
CC(C)c1cc(CN(C)C)c(O)c(C(C)(C)C)c1 |  | 5.05% [at 11.4 µM] (inactive)
O=C(Nc1ccc(-c2nnc(-c3ccccc3)o2)cc1)C1CCCO1 (stereo not given) | 20 µM (active) | 
Cc1ccc2c(c1)N(CCCC(=O)NCc1cccnc1)C(=O)CO2 | inactive | 
Cc1cc(C(=O)O)ccc1[N+](=O)[O-] | inactive | 
COc1cc(OC)c2c(c1Cl)OC1(C2=O)C(O)=CC(=O)CC1C (stereo not given) | inactive | 
CN1CC(=O)N=C1N | inactive | 
CC(C)(O/N=C(\C(=O)N[C@@H]1C(=O)N2C(C(=O)[O-])=C(C[n+]3ccccc3)CS[C@@H]12)c1csc(N)n1)C(=O)O | inactive | 
COc1cc2cc(CN(CCN3CCCC3)C(=O)Nc3ccccc3Cl)c(=O)[nH]c2cc1OC | 25.1 µM (active) | 
Cc1cccn2c(=O)c3cc(C(=O)N4COCC4(C)C)n(C)c3nc12 | 7.94 µM (active) | 
COc1cc(-c2nn3c(-c4cccc(C)c4)nnc3s2)cc(OC)c1OC | inactive | 
Cc1ccc2c(C(=O)CN3CCCC3)c(C)[nH]c2c1 | inactive | 
O=C1c2oc3ccccc3c(=O)c2C(c2cccc(O)c2)N1c1ccccn1 (stereo not given) | inactive | 
Cc1nc2cnc(Nc3ccccc3)nc2n(C[C@H]2CCCO2)c1=O | inactive | 
CCC(c1nnnn1Cc1ccccc1)N(Cc1cc2cc(OC)ccc2[nH]c1=O)CC1CCCO1 (stereo not given) | inactive | 
CCn1c(=N)c(C(=O)NCCCOC)cc2c(=O)n3cccc(C)c3nc21 | 31.6 µM (active) | 
